Source: PubChem BioAssay
Anthrax LF inh2: anthrax lethal factor protease inhibition. P15917. multiplex microsphere protease cleavage assay, LF. inhibition, % at 10 µM. actives 0.12% (n = 360,000). AID 588501; further: plate controls were buffer without enzyme for full effect and enzyme alone for no effect
BoNT A protease: inhibitors of Botulinum neurotoxin A light chain protease; multiplex microsphere protease substrate cleavage, flow cytometry; inhibition, % at 10 µM; actives 0.17% (n = 360,000); further: plate controls were buffer without enzyme for full effect and enzyme alone for no effect
Autofluor counter: counter-screen for toxin protease inhibitors: compound fluorescence; AID 624483; fluorescence intensity (test concentration not listed); actives 3.1% (n = 360,000); compound autofluorescence counterscreen, microsphere flow cytometry; active compounds read high; in the data active means fluorescence intensity above about 16000; inconclusive means no clear call, values can overlap the other calls
BoNT F protease: BoNT F light chain protease inhibition | actives 0.22% (n = 360,000) | AID 588497 | Multiplex microsphere protease cleavage assay, flow cytometry | inhibition, % at 10 µM; in the data active means inhibition above about 35%, passing the limit was not always enough; inconclusive means no clear call, values can overlap the other calls; further: plate controls were buffer without enzyme for full effect and enzyme alone for no effect
CCHF vOTU inh: CCHFV vOTU protease inhibition; actives 0.55% (n = 370,000); inhibition, % at 11.5 µM; Pep-AMC fluorescence; in the data active means inhibition above about 30%; further: 0% = vehicle wells with enzyme and 100% = no enzyme wells
SARS 3CLpro inh: SARS-CoV 3CLpro protease inhibition; P0C6X7; recombinant SARS-CoV 3CLpro, quenched FRET peptide cleavage; inhibition, % at 6 µM; actives 0.14% (n = 290,000); in the data active means inhibition above about 12%
An asterisk follows results filed as active; ? = inconclusive; nt = not tested or not shown. Only some compounds are listed: those with a hit (about 3.9% of all), similar ones and a draw of the others. Unless noted, no stated cut-off is given here; in the data, active means inhibition above about 30%; inconclusive means no clear call, values can overlap the other calls; inactive means below that.

SMILES	Anthrax LF inh2	BoNT A protease	Autofluor counter	BoNT F protease	CCHF vOTU inh	SARS 3CLpro inh
CCOc1ccc(N(C(C)C(=O)NC(C)CC)S(C)(=O)=O)cc1 (centres undefined)	2.5	-0.2	19908*	-0.8	-2.1	-2.9
O=C(Cc1ccccc1)N1CCCC(c2nc(-c3cccs3)no2)C1 (centres undefined)	-1.3	-3.7	23522*	-6.7	-14.4	5.3
COc1ccc(NC(=O)NCc2ccccn2)cc1OC	-15.9	7.2	19081*	14.2	-2.5	-2.2
CCOC(=O)CSc1nnc(-c2cc(OC)c(OC)c(OC)c2)o1	-1.8	-2.4	4643	-8.6	-11.1	4.0
Cc1occc1C(=O)NCCCCc1ccccc1	-1.2	-1.4	5138	-17.6	11.5	2.8
O/N=C1/C(=C\c2ccccc2)N2CCC1CC2	-5.4	7.2	19798*	8.9	-12.3	-1.4
O=C(CCCc1nc2ccccc2s1)NCc1ccccc1	-4.4	0.6	2640	3.9	-4.4	0.8
COC(=O)[C@]12C[C@H](CC(=O)NCCCN3CCCC3=O)C(=O)N(Cc3ccccc3)C1=C[C@H](C(C)(C)C)O[C@@H]2C	nt	nt	nt	nt	5.0	nt
Cc1ccc(S(=O)(=O)c2c(N)n(/N=C/c3ccco3)c3nc4ccccc4nc23)cc1	-3.9	-0.2	20865*	-4.2	-4.7	0.8
Cc1ccc(NC(=O)CN2C(=O)CCSc3ccccc32)cc1C	nt	nt	nt	nt	-3.6	nt
CC(C)(C)S(=O)(=O)c1cnc2c(-c3ccc(F)cc3)cnn2c1N	1.2	?	21191*	-0.8	8.0	-1.2
O=C(Nc1cc(C(F)(F)F)ccc1N1CCOCC1)c1cncc(Br)c1	-1.2	-9.6	22690*	-11.2	9.0	1.3
Cc1cccc(Cn2cc(CN3CC(N(C)CCCOC(=O)c4cc(C)cc(C)c4)CS3(=O)=O)nn2)c1 (centres undefined)	nt	nt	nt	nt	14.4	nt
COc1ccc(-c2cc(C(=O)Nc3cccc(Cl)c3)no2)cc1	-3.0	1.6	3096	1.5	-2.9	-5.4
CN(C)/C=C/C(=O)c1ccc(Cl)cc1	?	?	?	-6.6	0.4	2.3
CN(Cc1ccccc1)C(=O)c1ccccc1NC(=O)c1ccccc1	0.4	2.9	22709*	1.5	-3.8	-0.1
O=C(CCN1C(=O)/C(=C/c2ccco2)SC1=S)Nc1ccc(C(=O)O)c(O)c1	-11.9	-7.2	3516	-37.7	14.0	-2.5
CCCCNC(=O)N1CCCC1C(=O)Nc1cccc(OC)c1 (centres undefined)	nt	nt	nt	nt	-5.4	nt
Cc1cc2cc(CNC(=S)Nc3ccc(OC(F)(F)F)cc3)ccc2n1C	-82.2	59.5*	1752	-106.1	6.5	-1.1
Cc1cc2cc(CNC(=O)c3ccc4c(c3)OCO4)ccc2[nH]1	-40.9	67.0*	2941	-84.9	-15.4	2.2
CC(C)c1nc(=S)n(-c2ccccc2)[nH]1	-2.5	0.4	2470	-3.4	1.1	3.5
COc1ccc(NC(=O)c2cc(-c3cccc(OC)c3)on2)cc1	3.5	0.0	6077	-14.2	-7.2	0.4
COC(=O)/C=C1\NC(=O)C(C)S1 (centres undefined)	-3.2	-0.3	4258	-4.6	11.8	1.4
N#Cc1nc(-c2ccc(Cl)cc2)oc1NCc1ccco1	-6.8	-0.3	3900	3.0	-19.1	-1.0
COCC(=O)N1[C@H](CO)[C@@H](c2ccc(-c3cccnc3)cc2)[C@H]1CN(C)S(=O)(=O)c1ccccc1[N+](=O)[O-]	nt	nt	nt	nt	2.2	nt
SMILES	Anthrax LF inh2	BoNT A protease	Autofluor counter	BoNT F protease	CCHF vOTU inh	SARS 3CLpro inh
O=C(O)CSc1nnc(-c2ccc3c(c2)OCO3)o1	0.8	1.0	16221*	-1.5	5.7	-3.5
CCCCCOc1ccc(C(=O)NCC2(c3ccccc3)CCOCC2)cc1	-6.1	-1.8	16606*	-2.2	4.6	0.6
CCOc1ccc(C(=O)NCC2(c3ccccc3)CCOCC2)cc1	-0.9	-0.7	2975	-13.9	-5.8	-3.4
O=C1C=C(NC2CC2)C2(CCCCC2)O1	-3.4	-0.2	2802	-12.9	-2.9	0.7
O=C(NCc1ccco1)c1ccccc1NS(=O)(=O)c1cccs1	-3.7	3.3	19002*	3.4	2.0	2.6
Cc1ccc(C(C)NC(=O)c2c(C)noc2C)cc1C (centres undefined)	-2.0	-4.0	24941*	-1.9	1.9	3.7
Cc1ccccc1Cn1cc(CN2[C@H](CC(C)C)COc3cc(Br)ccc3S2(=O)=O)nn1	nt	nt	nt	nt	0.5	nt
O=C(Nc1cc(C(F)(F)F)ccc1N1CCOCC1)c1ccc2ccccc2n1	-5.4	0.5	19909*	-1.6	0.2	2.3
Cc1ccc2c(c1)CCCN2N=O	-0.8	1.1	9880	0.7	-16.6	0.5
